PubChem BioAssay (NCI)
About 83,000 compounds went through this panel and 20% of them were active in at least one assay; those are over-represented in the sample as a whole.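 Values shown are percent growth following 48 h exposure of cells in 96-well plates to a single concentration of compound; below 10 was considered active.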 Unmarked numbers belong to inactive results. Activity calls are given as the source filed them.

What follows are molecules tested on HL-60(TB) leukemia (assay: NCI-60 one-dose screen, 48 h (100 = growth as untreated, 0 = no growth, -100 = all killed)). Conditions: 10 µM unless noted.
Molecule `CCOC(=O)c1cc2cccc(OC)c2oc1=O` has a growth of 117%.
In the case of `CN(C)c1ccc(C(c2ccc(O)cc2)c2ccc(N(C)C)cc2)cc1`, the growth is reported as 87.1%.
`Nc1nc(N)c(-c2ccc(Cl)cc2)c(/C=C/c2ccc([N+](=O)[O-])cc2)n1` was tested, and the growth was 47.8%.
In the case of `COc1ccc(-c2cc(-c3ccc(OC)c(OC)c3)nc(SCCCCCC(=O)NO)n2)cc1`, the growth is reported as -9.93% (active).
Work on `O=C(O)c1ccc2c3ccc(C(=O)O)c4c(C(=O)O)ccc(c5ccc(C(=O)O)c1c25)c43` yielded a growth of 111%.
Work on `COC(OC)C1(c2ccccc2)NC(=O)NC1=O` (stereo not given) yielded a growth of 122%.
Work on `O=C(O)c1cn(C2CC2)c2cc(N3CCN(Cc4cc(Cl)ccc4O)CC3)c(F)cc2c1=O` yielded a growth of 46.4%.
With `CN1CCN(Cc2ccc(NC(=O)c3cncc(C#Cc4c(N)ncc5ccc(F)cc45)c3)cc2C(F)(F)F)CC1` the growth was 17.4%.
Molecule `C/C(=C(/c1ccc(Cl)cc1)c1ccc(OCCN2CCCCCC2)cc1)c1ccccc1` has a growth of 63.6%.
`COc1ccc(-c2cc3c(C)nc(N)nc3n(C3CCC(OCCO)CC3)c2=O)cn1` (stereo not given) gave a growth of 28.4%.
With `Cc1ccc(S(=O)(=O)Oc2ccc(NC(=O)c3ccc(Cl)cc3)cc2)cc1` the growth was 89.2%.
`O=C(Nc1cccc([N+](=O)[O-])c1)c1ccc(Cl)c(Cl)c1` gave a growth of 87.8%.
For `COc1cc(C[C@H]2COc3cc(O)cc(O)c3C2=O)ccc1O`, the growth was -35.5% (active).
Molecule `C#CCOc1ccc2ncnc(Nc3cccc(NC(=O)CCl)c3)c2c1` has a growth of 63.7%.
Work on `Cc1ccccc1CCO` yielded a growth of 100%.
